AC50 and outcome data for 40 compounds are collected here from PubChem BioAssay (EPA / NIEHS).

“And” between values parts separate entries of the source, which are not always exact repeats. Equal entries are not always repeated. The source made the active and inactive calls. The calls were made as follows: active = hit-call score of the fitted dose curve at least 0.9, where 1 is the maximum; inactive = score below 0.9.

Read-out in the assay: Cytochrome P450 (CYP1A2), CYP1A2 (gene 1544)
The experiment in a line: LTEA_HepaRG_CYP1A2: Life Technologies and Expression Analysis (LTEA) Assay for Cytochrome P450 (CYP1A2) using HepaRG (AID 2283479).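 As to AC50: TaqMan qRT-PCR transcript level normalized to ACTB GAPDH and POLR2A.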 The conditions noted are these: mRNA level, 48 h; actives raise or lower the signal. As to the method:
LTEA_HepaRG is a cell based, multiplexed-readout assay that uses HepaRG, a human liver cell line, with measurements taken at 48 hours after chemical dosing on a 96-well plate.LTEA_HepaRG_CYP1A2 is one of 102 assay component(s) measured in the LTEA HepaRG cell culture assay. It is a marker of NR mediated metabolism.Data from the assay component LTEA_HepaRG_CYP1A2 was analyzed into 1 endpoint. This assay endpoint, LTEA_HepaRG_CYP1A2, was analyzed with bidirectional fitting relative to DMSO as the negative control and baseline of activity. Using a type of inducible reporter, measures of mRNA induction for gain or loss-of-signal activity can be used to understand regulation of transcription factor activity. To generalize the intended target to other relatable targets, this assay endpoint is annotated to the cyp intended target family, where the subfamily is xenobiotic metabolism.
A total of 1060 chemcials from the ToxCast library were tested in eight-point concentration-response experiments. Cell culture and cytotoxicity assays were conducted at Thermo Fisher Scientific's Custom Services facility (Madison, WI). A single lot of human HepaRG cells (Thermo Fisher Scientific, Frederick, MD) was used for the cell culture experiments. 96-well format collagen type I coated plates of human HepaRG cells were prepared using established methods. Briefly, cryopreserved HepaRG cells were thawed, plated at a density of approximately 100,000 cells/well in HepaRG Thaw, Plate, and General Purpose media (HPRG770, Thermo Fisher Scientific), and incubated for 48 hours. 0.5% DMSO was selected as vehicle control to balance the requisite need of DMSO in HepaRG cultures to maintain differentiation (for example, baseline metabolism, proportions of hepatocytes vs. cholangiocytes), while enabling further hepatic receptor pathway activation (for example, PXR and CAR) in response to chemical exposure. 48 hours after plating, the culture medium was replaced with HepaRG Serum-Free Incudtion Media. Cells were exposed to each test chemical in duplicate and maintained in CO2 incubators for another 48 hours. Chemical plates were thawed to room temperature and 200x concentrations of treatment groups were prepared. 8-point conentration-reponse curves were made with the highest exposure at 100 uM, followed by half-log dilutions, all in 0.5% DMSO. Each test plate contained variouse controls, induction positive controls (1mM phenobarbital), cytotoxicity positive controls ([…] aflatoxin B1), vehicle controls (0.5% DMSO), and total lysis controls (0.5% DMSO). Cell morphology images were taken using an Essen IncuCyte FLR automated microscope, with six 96-well plates imaged in about 24 minutes. Images were captured and exported and JPEG files. Spent culture media was transfered to black-well plates for the LDH assay, and remaining media was sorted at -80 C for later use. Cells were treated with RLT buffer and frozen until shipped for gene expression analysis. Total RNA was isolated from the cell suspension in 75 uL of Buffer RLT (Qiagen, Germantown, MD 20874) by Quintiles/Expression Analysis (Durham, NC) using a custom isolation procedure. Total RNA from each plate well was transferred to a preamplification plate. Fluidigm's 96.96 Dynamic ArrayTM (Fluidigm, Amsterdam, the Netherlands) technology was used for gene expression analyses by quantitative reverse transcription polymerase chain reaction (qRT-PCR, performed by Quintiles/Expression Analysis, Durham, NC)89. Standard TaqManTM Assays (Applied Biosystems/ThermoFisher Scientific, Foster City, CA) were used to assess the expression of 93 genes selected based on their selectivity and sensitivity to important hepatic receptors known to be modulated by environmental chemicals; importance in human hepatocyte functionality; and hepatotoxicity. […]
With `CN1CSC(=S)N(C)C1`, the AC50 (usually the concentration at which the activity in the assay is half-maximal) was 34.7 µM (active).

On to `C#CCN1C(=O)COc2cc(F)c(N3C(=O)C4=C(CCCC4)C3=O)cc21`, for which the result was inactive.

With `Clc1ccccc1-c1nnc(-c2ccccc2Cl)nn1`, the AC50 was 17.3 µM (active).

On to `ClC1C(Cl)C(Cl)C(Cl)C(Cl)C1Cl` (stereo not given), for which the outcome was inactive.

For the compound `C[C@H]1[C@H](c2ccc(Cl)cc2)SC(=O)N1C(=O)NC1CCCCC1`, the AC50 is 83.9 µM (active).

For the compound `Oc1cc(Cl)ccc1Oc1ccc(Cl)cc1Cl`, the call was inactive.

With `CC(C)OC(=O)Nc1cccc(Cl)c1`, the compound was called inactive.

With `CNC(=O)CSP(=S)(OC)OC`, the AC50 was 16.2 µM (active).

For `O=C(O)CCCOc1ccc(Cl)cc1Cl`, the half-maximal activity concentration (AC50) is 73.8 µM (active).

Turning to `CC(C)(C)C(O)/C(=C\c1ccc(Cl)cc1Cl)n1cncn1` (stereo not given), the call was inactive.

Turning to `CNC(=O)/C=C(\C)OP(=O)(OC)OC`, the call was inactive.

In the case of `O=C1c2ccccc2C(=O)N1SC(Cl)(Cl)Cl`, the result was inactive.

In the case of `O=[N+]([O-])/N=C1\NCCN1Cc1ccc(Cl)nc1`, the AC50 is 23.6 µM (active).

With `O=C(O)C(F)(F)C(F)(F)C(F)(F)C(F)(F)C(F)(F)C(F)(F)C(F)(F)F`, the call was inactive.

On to `CC(C)(C)C(O)C(Oc1ccc(Cl)cc1)n1cncn1` (stereo not given), for which the AC50 was 22.2 µM (active) and 36.8 µM (active) and 32.8 µM (active).

In the case of `CC(C)N(C(=O)COc1nnc(C(F)(F)F)s1)c1ccc(F)cc1`, the result was inactive.

In the case of `O=[N+]([O-])c1c(Cl)c(Cl)c(Cl)c(Cl)c1Cl`, the AC50 was 36.7 µM (active).

As to `CCCN(CCOc1c(Cl)cc(Cl)cc1Cl)C(=O)n1ccnc1`, the AC50 is 3.86 µM (active).

As to `COc1nn(CSP(=S)(OC)OC)c(=O)s1`, the AC50 is 12.1 µM (active).

Take `Cc1[nH]c(=O)n(C(C)(C)C)c(=O)c1Cl`: the AC50 is 36.2 µM (active).

Take `CCC(C)Nc1c([N+](=O)[O-])cc(C(C)(C)C)cc1[N+](=O)[O-]` (stereo not given): the outcome was inactive.

As to `CCc1ccc(C(=O)NN(C(=O)c2cc(C)cc(C)c2)C(C)(C)C)cc1`, the outcome was inactive.

In the case of `O=C(O)COc1ccc(Cl)cc1Cl`, the AC50 is 50 µM (active).

On to `O=S1OCC2C(CO1)C1(Cl)C(Cl)=C(Cl)C2(Cl)C1(Cl)Cl` (stereo not given), for which the AC50 is 35.4 µM (active).

For the compound `COP(=S)(OC)Oc1ccc([N+](=O)[O-])cc1`, the concentration at half-maximal activity (AC50) is 32.8 µM (active).

Regarding `CC[C@H](C)[C@H]1O[C@]2(C=C[C@@H]1C)C[C@@H]1C[C@@H](C/C=C(\C)[C@@H](O[C@H]3C[C@H](OC)[C@@H](O[C@H]4C[C@H](OC)[C@@H](O)[C@H](C)O4)[C@H](C)O3)[C@@H](C)/C=C/C=C3\CO[C@@H]4[C@H](O)C(C)=C[C@@H](C(=O)O1)[C@]34O)O2` (tested in a mixture with another compound), the AC50 is 10.9 µM (active).

For `COP(=O)(OC)OC=C(Cl)Cl`, the call was inactive.

Take `CCOC1Oc2ccc(OS(C)(=O)=O)cc2C1(C)C` (stereo not given): the AC50 was 73.3 µM (active).

As for `N#Cc1c(Cl)c(Cl)c(Cl)c(C#N)c1Cl`, the AC50 was 13.7 µM (active).

Regarding `CCC(C)(NC(=O)c1cc(Cl)c(C)c(Cl)c1)C(=O)CCl` (stereo not given), the AC50 was 74.1 µM (active).

Consider `OCCOc1ccccc1`, for which the compound was classed as inactive.

In the case of `COP(=S)(OC)Oc1ccc(SC)c(C)c1`, the AC50 was 35 µM (active).

`CC1(C)C(C=C(Cl)Cl)C1C(=O)OC(C#N)c1ccc(F)c(Oc2ccccc2)c1` (stereo not given): the concentration at half-maximal activity (AC50) is 20.2 µM (active).

As for `CCN(CC)C(=O)SCc1ccc(Cl)cc1`, the compound was classed as inactive.

With `CCCN(CCC)c1c([N+](=O)[O-])cc(C(F)(F)F)cc1[N+](=O)[O-]`, the AC50 is 32.3 µM (active).

For the compound `CNC(=O)Oc1ccccc1OC(C)C`, the compound was classed as inactive.

Turning to `CCC(C)(C)C(=O)OC1=C(c2ccc(Cl)cc2Cl)C(=O)OC12CCCCC2`, the AC50 is 50 µM (active).

`CC1(c2ccc(Oc3ccccc3)cc2)OC(=O)N(Nc2ccccc2)C1=O` (stereo not given): the AC50 was 50.2 µM (active).

Take `CCOCN(C(=O)CCl)c1c(C)cccc1CC`: the outcome was inactive.

On to `O=C(Nc1ccccc1)Nc1cnns1`, for which the AC50 is 68 µM (active).
